DT40 TDP1 no CPT: qHTS for Inhibitors of human tyrosyl-DNA phosphodiesterase 1 (TDP1): qHTS in cells in absence of CPT; DT40 Tdp1-/- hTDP1 cells, no CPT, ATP luminescence, 48 h; Potency, µM (series often up to 46.2 µM), for the others: top-dose activity change, negative = growth inhibition, actives largely listed as inhibitors; actives 15% (n = 420,000); also: potency is read from the fitted curve at half-maximal effect; nearly all actives have a fitted effect of over 55% in size
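Seeded 400 DT40-hTDP1 cells/well (vehicle DMSO, no 20 nM CPT); pinned compounds; ≥48 hr at 37 °C; CellTiter-Glo luminescence as viability measure.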
TDP1 block: TDP1 (human) enzyme inhibition; Q9NUW8; AID 485290; actives 0.28% (n = 350,000); recombinant TDP1, AlphaScreen DNA substrate cleavage; Potency, µM (top dose mostly 130 µM), without a hit: at the highest dose activity change, negative = inhibition, most hits filed as inhibitors; also: potency is read from the fitted curve at half-maximal effect; nearly all actives have a fitted effect of over 40% in size
Target sequence (Q9NUW8 whole entry, looked up): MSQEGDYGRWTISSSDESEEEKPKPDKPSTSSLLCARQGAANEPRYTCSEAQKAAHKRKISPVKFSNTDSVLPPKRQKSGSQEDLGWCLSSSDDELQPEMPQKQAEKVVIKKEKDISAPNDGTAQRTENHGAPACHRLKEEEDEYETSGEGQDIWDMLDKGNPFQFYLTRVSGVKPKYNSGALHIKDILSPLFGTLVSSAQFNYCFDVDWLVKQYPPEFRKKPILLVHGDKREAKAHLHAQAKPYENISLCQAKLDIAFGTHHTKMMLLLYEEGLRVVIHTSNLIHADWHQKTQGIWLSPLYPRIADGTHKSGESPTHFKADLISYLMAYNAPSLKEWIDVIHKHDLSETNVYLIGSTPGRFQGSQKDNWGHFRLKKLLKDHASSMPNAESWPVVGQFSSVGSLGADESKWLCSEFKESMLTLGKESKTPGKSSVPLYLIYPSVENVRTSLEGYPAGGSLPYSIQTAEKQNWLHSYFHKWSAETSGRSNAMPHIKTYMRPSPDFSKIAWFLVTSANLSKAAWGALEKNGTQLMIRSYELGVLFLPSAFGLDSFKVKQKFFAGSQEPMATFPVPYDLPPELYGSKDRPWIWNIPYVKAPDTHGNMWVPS
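Here, a 5' biotin and 3' phosphotyrosine-FITC DNA oligonucleotide reports Tdp1 activity: intact substrate bridges AlphaScreen beads, while cleavage leaves a 3' phosphate and drops signal. All incubations at room temperature.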
IL-1B inflam inh: inhibitors of inflammasome signaling (IL-1 beta secretion); THP-1 LPS/ATP IL-1B secretion, AlphaLISA, 16 h; active compounds read low; activity change, % at 57.5 µM; actives 4.7% (n = 360,000); in the data active = activity change below about -50%; inconclusive = mostly about -30% to -49%
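Secreted IL-1B measured by AlphaLISA bead assay after 16 h compound exposure of THP-1 cells; compounds (final up to 57.5 uM) added 1 h before LPS (250 ng/mL) and ATP (1.25 mM) stimulation; lower signal means less secretion.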
DT40 TDP1 CPT: growth inhibition of DT40 Tdp1-/-;hTDP1 cells with camptothecin (screen for TDP1 inhibitors); chicken DT40 Tdp1-/-;hTDP1 cells + 20 nM CPT, ATP luminescence, 48 h; Potency, µM (top dose mostly 46.2 µM), inactives show at the top dose activity change, negative = growth inhibition, most hits filed as inhibitors; actives 12% (n = 420,000); AID 686979; also: potency is read from the fitted curve at half-maximal effect; nearly all actives have a fitted effect of over 55% in size
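Chicken DT40 Tdp1-/- cells stably complemented with human TDP1 were seeded at 400 cells/well in medium containing 20 nM camptothecin, exposed to pin-transferred compounds, and grown at 37 °C for at least 48 hr. Viability was read as ATP luminescence.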
ELG1 repair inh: ELG1-dependent DNA repair inhibition. HEK293T ELG1-luciferase reporter, luminescence, 16 h; DNA damage induced by 5-fluorouridine. actives 2.3% (n = 330,000). Potency, µM (series often up to 46.1 µM), for inactives: at the highest dose activity change, negative = inhibition, most hits filed as inhibitors; also: potency is read from the fitted curve at half-maximal effect; nearly all actives have a fitted effect of over 55% in size
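Cells (2,000 per well) received 5-fluorouridine plus test compound or DMSO and were incubated 16 hr at 37 °C, 5% CO2. Luciferase activity was read by luminescence 30 min after ONE-Glo addition; signal suppression marked inhibition of damage-induced ELG1 function.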
Giardia kill: kills Giardia lamblia | actives 0.15% (n = 340,000) | activity change, % at 7.66 µM, hits read low | AID 540267 | Giardia lamblia trophozoite viability; in the data active = activity change below about -80%; inconclusive = between about -30% and that limit;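 also: parasites exposed to compound for two days anaerobically before the ATP read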
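Trophozoite viability was measured as ATP-dependent luminescence, read 15-30 min after reagent addition. Before that, parasites at 100 cells/well were exposed to compounds for 48 h, anaerobically, at 37 deg C.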
* marks the source's active call; other numbers are inactive results; ? = inconclusive; . = no result given; [ ] = dose if it differs, or a comment. Compounds with a hit are over-represented: about 19% of the library has one in this group of screens. Unless noted, calls follow the shape of the dose curve; as a rule, active = well fitted curve in the direction sought with a large enough effect; inconclusive = small, poorly fitted or top-dose-only effect, or another doubt; inactive = no such curve, though single readings can be large; an effect the other way counts as inactive or inconclusive. % is scaled to controls: 0 for no effect and ±100 for the full control effect.

SMILES | DT40 TDP1 no CPT | TDP1 block | IL-1B inflam inh | DT40 TDP1 CPT | ELG1 repair inh | Giardia kill
COc1ccccc1N1CCN(C2CCN(S(=O)(=O)c3ccc4ccccc4c3)CC2)CC1 | ? | 6% | -62* | ? | -27% | -28
CCOC(=O)C1=C[C@@H](C(C)(C)C)N(S(=O)(=O)c2ccc(C)cc2)[C@H]1c1ccccc1 | ? | . | 19 | ? | . | .
CC(=O)OCC(NC(=O)C(COCc1ccccc1)NC(=O)OC(C)(C)C)C1OC(n2cc(C)c(=O)[nH]c2=O)C(OC(C)=O)C1OC(C)=O (centres undefined) | . | 5% | . | . | . | 41
C=CCNC(=S)N/N=C/c1ccc(-c2ccc(OC)cc2)o1 | 4.6µM* | 7% | -3 | 4.1µM* | ? | 37
Cc1[nH]c(C)c(S(=O)(=O)NCc2ccc(Cl)cc2)c1C(=O)N1CCCC1 | -6% | 2% | 11 | -20% | 3% | -24
CN(C)C(=O)c1ccc(NC(=O)CN2C(=O)NC3(CCCc4ccccc43)C2=O)cc1 (centres undefined) | 1% | . | 12 | -20% | 13% | -5
C[C@H](CO)N1C[C@H](C)[C@H](CN(C)Cc2ccncc2)OCc2ccccc2-c2c(n(C)c3ccccc23)C1=O | 16µM* | . | 18 | 26µM* | . | .
CCCc1nc2ccc(Cl)cn2c1Cc1ccc(C)cc1 | 23µM* | . | 38 | 23µM* | . | .
COc1cccc2sc(Nc3nnc(-c4cccs4)o3)nc12 | 8.2µM* | 12% | 75 | 3.7µM* | ? | 3
Cc1ccc(NC(=O)C(=O)NCCN2CCN(Cc3ccc([N+](=O)[O-])cc3)CC2)cc1 | ? | 3% | 9 | -28% | ? | -6
COc1cc(CCN2C(=O)c3cccc4cccc(c34)C2=O)c(S(=O)(=O)NCCO)cc1OC | ? | . | . | ? | 4.6µM* | -3
Cc1ccc(C)c(N(C)C(=O)c2cn(C)c(=O)c3ccccc23)c1 | ? | 3% | . | ? | . | .
O=C(COC(=O)C1CCN(c2ccc(C(F)(F)F)cn2)CC1)NCc1cccc(Cl)c1 | -4% | -11% | 21 | -5% | 9% | 5
COc1ccc(CCNC(=O)c2ccc(Br)o2)cc1Br | ? | . | -12 | 23µM* | . | .
CCOC(=O)CSc1nc2c([nH]c3ccccc32)c(=O)n1-c1ccc(OC)cc1 | ? | 7% | . | -20% | . | .
Cc1[nH]c2ccccc2c1C(=O)COC(=O)CCS(=O)(=O)c1ccccc1Cl | ? | 8% | -9 | ? | 5% | -2
COc1ccc(Cl)cc1NC(=O)Cn1cc(C(=O)c2ccc(C)cc2)c(=O)c2ccc(C)nc21 | 23µM* | -4% | . | ? | . | .
O=C(NCCc1ccc(F)cc1)Nc1ccc([N+](=O)[O-])cc1 | 16µM* | 5% | -100* | 29µM* | ? | 19
Cc1ccc(N=Nc2c(N)[nH]n3c(=O)cc(-c4ccccc4)nc23)cc1 | 15µM* | 11% | 5 | ? | 4% | -7
Cc1ccc(C)c(NC(=O)CSc2ncc3c(n2)-c2ccccc2N(Cc2ccccc2C)S3(=O)=O)c1 | ? | 3% | . | -26% | . | .
CC(=O)Nc1cncc(-c2cccc(C(=O)NCCN(C)C)c2)n1 | -13% | . | 4 | 0% | . | .
CNC1=C([N+](=O)[O-])CC([N+](=O)[O-])=C(N2CCNCC2)N1C | 15% | 0% | -3 | 1% | 12% | -9
Cc1c(C(=O)Nc2ccc(F)c(Cl)c2)oc2ccc(S(=O)(=O)N(C)C3CCCCC3)cc12 | 15µM* | 0% | . | 23µM* | . | .
CCCCNC(=O)Nc1ccc(C2SCCS2)cc1 | 16µM* | 3% | . | ? | ? | 2
N#Cc1c(N)nc(SCC(=O)OCc2ccccc2)c(C#N)c1-c1ccco1 | -5% | -2% | 15 | -1% | 2% | 4
SMILES | DT40 TDP1 no CPT | TDP1 block | IL-1B inflam inh | DT40 TDP1 CPT | ELG1 repair inh | Giardia kill
CN(C)/C=C/C(=O)c1ccc(Cl)c([N+](=O)[O-])c1 | ? | 9% | -96* | -8% | 12% | 8
O=C1CC(=O)N(Cc2cccs2)C(=O)N1 | -14% | -9% | -3 | -6% | 3% | -24
COCCNC(=O)CSc1ccc(-c2nc3ccccc3[nH]2)cn1 | 8% | . | 48 | -14% | 15% | 11
COc1cc(NC(=O)CN(c2ccc(C)cc2)S(=O)(=O)c2c(C)noc2C)cc(OC)c1 | 7.3µM* | 8% | ? | 18µM* | -22% | 3
Cc1ccc(NC(=O)C2CCN(c3nc(C)cc(C)n3)CC2)cc1 | ? | 0% | 8 | ? | 0% | -7
O=C(c1ccc(-c2ccccc2)cc1)N1CCN(c2ccccn2)CC1 | -3% | 4% | -3 | -12% | -16% | -2
Clc1ccc(CON/C=N/c2ncnc3sccc23)c(Cl)c1 | 10µM* | 6% | ? | 13µM* | -26% | 15
COC(=O)[C@@H]1CCCN1Cc1ccc2c(c1)CN(Cc1ccccc1F)CCO2 | -12% | . | . | -6%[9.04 µM] | . | .
COc1cc(NS(=O)(=O)c2ccc(NC(=S)NC(=O)c3cccs3)cc2)nc(OC)n1 | 0% | 0% | 25 | -9% | -4% | 61
Cc1cc(C)cc(N2C(=O)CC(Sc3ccccc3C(=O)O)C2=O)c1 (centres undefined) | 18µM* | 1% | 6 | 4.1µM* | 0% | -6
CC1(C)N=C(N)N=C(N)N1c1ccc(OCC(=O)N2CCOCC2)cc1 | ? | . | -12 | ? | . | .
O=C1CCc2cc(OCCCCc3nnnn3C3CCCCC3)ccc2N1 | 16µM* | -3% | -7 | ? | 0% | 4
CC(C)c1nc(N2CCN(C(=O)c3ccco3)CC2)c(C#N)c2c1COC(C)(C)C2 | 21µM* | . | ? | 15µM* | ? | -2
COc1ccc(Cl)cc1NC(=S)NCCN1CCOCC1 | 5% | 5% | 11 | -9% | -9% | -18
CCc1ccc(NC(=O)CC2C(=O)N(c3cccc(OC)c3)C(=O)N2Cc2ccco2)cc1 (centres undefined) | ? | 6% | . | ? | . | .
CCOc1ccccc1C(=O)Nc1cc2c(cc1N1CCCCC1)n(C)c(=O)n2C | 18µM* | 2% | . | 15µM* | . | .
Cc1cccc(NC(=O)CN2CCN(C(=O)C3CCCO3)CC2)c1C (centres undefined) | -5% | 1% | 9 | -21% | -2% | 15
Nc1ccc(OCc2ccco2)cc1 | 0% | 4% | -2 | -6% | ? | 2
CC(Oc1ccccc1)C(=O)N1CCN=C1SCc1ccccc1F (centres undefined) | ? | 5% | ? | ? | 5% | -9
O=C(c1ccco1)N(CC1CCCO1)c1nc(-c2ccccc2)cs1 (centres undefined) | 23µM* | 1% | -10 | ? | ? | -11
CCOC(=O)c1[nH]c(C)c(C(=O)OCC(=O)N(Cc2ccccc2)C(C)C)c1C | 15µM* | 6% | ? | ? | ? | -9
O=C(Nc1ccc(OC(F)F)cc1)c1cc(S(=O)(=O)N2CCOCC2)ccc1N1CCCC1 | -19% | . | -7 | ? | . | -1

Screening data: PubChem BioAssay, National Center for Advancing Translational Sciences (NCATS)
